Nine compounds from PubChem BioAssay (NCATS) can be followed below.

Inconclusive results are not listed. Values without a mark were called inactive. Active and inactive are the calls of the source. Calls come from the whole dose curve; as a rule, active = well fitted inhibition curve with a large enough effect; inconclusive = small, poorly fitted or top-dose-only effect; inactive = flat fitted curve, though single readings scatter.

One experiment has as its system TAB113. The experiment in a line: qHTS profiling for inhibitors of Plasmodium falciparum proliferation (AID 504749). Note: potency is the fitted concentration of half-maximal effect. The settings on record: P. falciparum in erythrocytes, SYBR Green DNA, 72 h; series mostly up to 28.7 µM. The essentials:
(§1)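 P. falciparum-infected erythrocytes (0.3% parasitemia, 2.5% hematocrit final) were exposed to compounds for 72 h at 37 C in 5% CO2, then lysed with SYBR Green buffer overnight at room temperature; parasite DNA fluorescence was normalized to artemisinin and DMSO controls.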
On the technique in general: qHTS replaces the single test concentration by a dilution series.

Another experiment relates to TAB165. Described as above. The settings on record: P. falciparum in erythrocytes, SYBR Green DNA, 72 h; series mostly up to 28.7 µM. The essentials: as §1
The next experiment has as its system W2. The experiment is described as above. The conditions noted are these: P. falciparum in erythrocytes, SYBR Green DNA, 72 h; series mostly up to 28.7 µM. In a few lines:
as §1

In the next experiment the test system is HEK293. Nature of the experiment: Cytotoxic Profiling of Annotated Libraries Using Quantitative High-Throughput Screening (AID 1296008). For max response: % is set by controls: 0 for no effect and ±100 for the full control effect. Note: potency is the fitted concentration of half-maximal effect. The settings on record: Five cell lines viability, CellTiter-Glo ATP luminescence, 48-72 h; max response: hits give low values. In a few lines:
(§2)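 Compounds were pin-transferred onto cells and incubated 48 or 72 hr at 37 degree Celsius, 95% humidity. CellTiter-Glo was added, plates sat 10 min at room temperature, then ATP-coupled luminescence was imaged as the viability read-out.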
A general note: Cellular ATP, detected with luciferase, serves as a proxy for viable cell number.

Another experiment concerns NIH3T3. The description is as above. The conditions noted are these: Five cell lines viability, CellTiter-Glo ATP luminescence, 48-72 h; max response: hits give low values. In a few lines: as §2
Experiment [1] has as its system HaCat. The description is as above. The conditions noted are these: Five cell lines viability, CellTiter-Glo ATP luminescence, 48-72 h; max response: hits give low values. In a few lines: as §2
In a further experiment the test system is KB-3-1. The experiment is described as above. The settings on record: Five cell lines viability, CellTiter-Glo ATP luminescence, 48-72 h; max response: hits give low values. In a few lines: as §2
The subject of experiment [2] is HACAT. Nature of the experiment: qHTS assay to identify novel small-molecules to repurpose for Merkel cell carcinoma treatment (AID 1296009). The settings on record: MCC and control cell lines, CellTiter-Glo viability, 72 h; at 44.8 µM (top of the series) unless noted. The essentials:
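Cells exposed to NPC (8-point) and MIPE (11-point) compound dilutions for 72 hr at 37 degree celsius; viability read by CellTiter-Glo luminescence, normalized to no-cell and DMSO in-plate controls.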
Note: nearly all actives have a fitted effect of over 60% in size.

As to `CCC(C(=O)O)C1CCC(C)C(C(C)C(O)C(C)C(=O)C(CC)C2OC3(C=CC(O)[C@@]4(CC[C@](C)(C5CC[C@@](O)(CC)C(C)O5)O4)O3)C(C)CC2C)O1` (some centres undefined), the Potency with TAB113 was 891 nM (active); with TAB165, 708 nM (active); in the experiment on W2, 757 nM (active); with HEK293, 1180 nM (active); with NIH3T3 it was 8330 nM (active).

For the compound `N#CC(=C(N)Sc1ccc(N)cc1)c1ccccc1C(F)(F)F`, in the experiment on HaCat [1], the Potency is 1660 nM (active). In addition, the max response with KB-3-1 was -9.42%.

Turning to `COc1cccc2c1C(=O)c1c(O)c3c(c(O)c1C2=O)C[C@@](O)(C(=O)CO)C[C@@H]3O[C@H]1C[C@H](N)[C@H](OC2CCCCO2)[C@H](C)O1` (some centres undefined), the Potency with TAB113 was 3550 nM (active); in the experiment with TAB165, 2240 nM (active); with W2 it was 601 nM (active); with HEK293 it was 332 nM (active); in the experiment on HaCat [1] it was 2350 nM (active); in the experiment with KB-3-1, 833 nM (active). The Potency in the experiment on NIH3T3 was 590 nM (active).

As to `COc1cc2c(cc1O)CCC1C2CC[C@@]2(C)C1CC[C@@H]2O` (some centres undefined), the Potency is 1180 nM (active) in the experiment on HEK293, 3320 nM (active) with KB-3-1 and 4180 nM (active) with NIH3T3.

For the compound `C[C@]12CC[C@@H]3c4ccc(O)cc4CC[C@H]3[C@H]1CC[C@H]2O`, the figures for the Potency with HEK293 and with KB-3-1 were 20900 nM (active) and 11800 nM (active), respectively.

Take `CCCCCN=C(N)NN=Cc1c[nH]c2ccc(OC)cc12`: the Potency with HEK293 is 7430 nM (active); in the experiment with KB-3-1, 10500 nM (active); with NIH3T3, 13200 nM (active).

For the compound `COc1cc(OC)c(C=CS(=O)(=O)Cc2ccc(OC)c(NCC(=O)O)c2)c(OC)c1`, the Potency with HEK293 is 118 nM (active); in the experiment with NIH3T3, 105 nM (active). The max response with HaCat [1] is 3.08%.

With `N#CC(=Cc1ccc(O)c(O)c1)C(=O)NCc1ccccc1`, the max response in the experiment with HaCat [1] was -2.31%. For the same compound, the outcome in the experiment on KB-3-1 was inactive.

As for `CCCCCCCCCCCC(CC1OC(=O)C1CCCCCC)OC(=O)C(CC(C)C)NC=O` (centres undefined), the Potency with TAB113 is 282 nM (active); in the experiment with TAB165 it was 398 nM (active); in the experiment with W2 it was 675 nM (active). Moreover, the call in the experiment with HaCat [1] and in the experiment on HACAT [2] was inactive. Also, the max response is 7.07% in the experiment on KB-3-1 and 0.608% in the experiment with NIH3T3.
